We go through 51 compounds from PMC11995724, “Antibiotic target discovery by integrated phenotypic and activity-based profiling of electrophilic fragments” (Cell chemical biology, 2025).

Among all 3,200 compounds or so, about 110 (3.4%) showed an effect of 50% or more. The sample holds strong results, similar compounds and a random draw of the others, so the mix is not that of the screen.

The assay concerns T1, V. cholerae SAD30.
T1 construct: SAD30
Details: species or system S. aureus MSSA476 (TSB) or V. cholerae SAD30 (LB); 384-well bacterial growth screen at 25 uM, OD600 relative to DMSO control. The note with it: relative growth, OD600, LB; 25 µM; inhibitor.
Consider `N#CC(=Cc1ccc([N+](=O)[O-])cc1)C(=O)Nc1ccc(Cl)cc1` [8-O11, N-(4-chlorophenyl)-2-cyano-3-(4-nitrophenyl)prop-2-enamide], for which the “% of control remaining” value is recorded as 68.7288%.
The same measure for `Cc1ccc(NC(=O)N2CCSSCC2)c(C)c1` [10-F11, N-(2,4-dimethylphenyl)-1,2,5-dithiazepane-5-carboxamide]: 95.0711%; for `CC(=O)NCCc1cc(C(=O)CCl)ccc1F` [10-O05, N-{2-[5-(2-chloroacetyl)-2-fluorophenyl]ethyl}acetamide]: 118.138%; for `COC(=O)c1ccccc1NC(=O)CCl` [5-B12, methyl 2-(2-chloroacetamido)benzoate]: 89.6081%.
The same measure for `CC(C#N)CSc1ccccc1NC(=O)CCl` (stereo not drawn) [6-K16, 2-chloro-N-{2-[(2-cyano-2-methylethyl)sulfanyl]phenyl}acetamide]: 86.757%.
To `Cn1ccnc1C(=O)CCl` [10-C15, 2-chloro-1-(1-methyl-1H-imidazol-2-yl)ethan-1-one] belongs 101.461%; to `C=CC(=O)NCc1csc(C(C)(C)C)n1` [2-C09, N-[(2-tert-butyl-1,3-thiazol-4-yl)methyl]prop-2-enamide], 91.5854%; to `O=C(CCl)NCC(F)(F)c1cccnc1` [6-C21, 2-chloro-N-[2,2-difluoro-2-(pyridin-3-yl)ethyl]acetamide], 97.8292%.
In the case of `COc1ccc2c(c1)OCCN(C(=O)C(C)Cl)C2` (stereo not drawn) [7-E04, 2-chloro-1-(8-methoxy-2,3,4,5-tetrahydro-1,4-benzoxazepin-4-yl)propan-1-one], the “% of control remaining” value was 86.04%.
To `CCC(NC(=O)CCl)c1ccc(C)cc1` (stereo not drawn) [4-K17, 2-chloro-N-[1-(4-methylphenyl)propyl]acetamide] belongs 97.3043%.
The same measure for `C=CC(=O)N(CC)CC(=O)N1CC(C)(C)C1c1nccn1C` (stereo not drawn) [2-J16, N-{2-[3,3-dimethyl-2-(1-methyl-1H-imidazol-2-yl)azetidin-1-yl]-2-oxoethyl}-N-ethylprop-2-enamide]: 90.3503%.
To `O=C(CCl)Nc1nccc(Cl)n1` [6-C19, 2-chloro-N-(4-chloropyrimidin-2-yl)acetamide] belongs 88.7288%; to `N#CC(=Cc1cnc(-c2ccccc2)nc1)C(=O)NCc1ccco1` [9-M14, 2-cyano-N-[(furan-2-yl)methyl]-3-(2-phenylpyrimidin-5-yl)prop-2-enamide], 95.2413%; to `Cc1ccc(N2C(=O)C=CC2=O)c([N+](=O)[O-])c1` [10-N13, 1-(4-methyl-2-nitrophenyl)-2,5-dihydro-1H-pyrrole-2,5-dione], 27.1186%.
On to `COc1ccc(C=C(C#N)C(=O)Nc2c(C)cccc2C)cc1OC` [8-A17, 2-cyano-3-(3,4-dimethoxyphenyl)-N-(2,6-dimethylphenyl)prop-2-enamide], for which the “% of control remaining” value is listed as 86.6757%.
The same measure for `COc1cc([N+](=O)[O-])ccc1N1C(=O)C=CC1=O` [10-H13, 1-(2-methoxy-4-nitrophenyl)-2,5-dihydro-1H-pyrrole-2,5-dione]: 24.625%; for `Cc1cc(C(=O)C(C)Cl)c(C)n1Cc1ccco1` (stereo not drawn) [10-E06, 2-chloro-1-{1-[(furan-2-yl)methyl]-2,5-dimethyl-1H-pyrrol-3-yl}propan-1-one]: 94.9153%.
The same measure for `C=CC(=O)NCCCc1conc1C` [2-N13, N-[3-(3-methyl-1,2-oxazol-4-yl)propyl]prop-2-enamide]: 87.88%.
The same measure for `COc1ccc(NC(=O)c2ccccc2NC(=O)CCl)cc1` [4-L05, 2-(2-chloroacetamido)-N-(4-methoxyphenyl)benzamide]: 109.209%; for `C=CC(=O)NC1CN(S(=O)(=O)c2ccc3c(c2)OCCO3)C1` [2-E11, N-[1-(2,3-dihydro-1,4-benzodioxine-6-sulfonyl)azetidin-3-yl]prop-2-enamide]: 95.7541%.
Turning to `O=C(CCl)Nc1nc2c(s1)CCc1ccccc1-2` [6-D03, 2-chloro-N-{4H,5H-naphtho[1,2-d][1,3]thiazol-2-yl}acetamide], the “% of control remaining” value is given as 105.868%.
To `COc1cc(Cl)c(C)cc1N1C(=O)C=CC1=O` [10-B15, 1-(4-chloro-2-methoxy-5-methylphenyl)-2,5-dihydro-1H-pyrrole-2,5-dione] belongs 23.534%; to `COc1ccc(-c2nn(-c3ccccc3)cc2C=C(C#N)C(N)=O)cc1` [8-L16, 2-cyano-3-[3-(4-methoxyphenyl)-1-phenyl-1H-pyrazol-4-yl]prop-2-enamide], 71.7199%; to `O=C(CCl)c1c[nH]c2ccncc12` [10-K05, 2-chloro-1-{1H-pyrrolo[3,2-c]pyridin-3-yl}ethan-1-one], 101.305%.
To `O=C(CCc1ccccc1)NC1CCN(C(=O)CCl)CC1` [5-L08, N-[1-(2-chloroacetyl)piperidin-4-yl]-3-phenylpropanamide] belongs 100.704%; to `N#CC(=Cc1ccc(OC(F)F)cc1)C(=O)N1CCCC1` [8-L22, 3-[4-(difluoromethoxy)phenyl]-2-(pyrrolidine-1-carbonyl)prop-2-enenitrile], 77.0224%; to `CC(=O)Nc1ccc(C(=O)CCl)cc1` [10-O12, N-[4-(2-chloroacetyl)phenyl]acetamide], 74.4983%.
As to `C[C@H](NC(=O)CCl)C(=O)N1CCCCC1` [7-L14, 2-chloro-N-[(2S)-1-oxo-1-(piperidin-1-yl)propan-2-yl]acetamide], the “% of control remaining” value was determined as 80.489%.
To `O=C1C=CC(=O)N1c1cccc(O)c1` [10-O07, 1-(3-hydroxyphenyl)-2,5-dihydro-1H-pyrrole-2,5-dione] belongs 26.4952%; to `CCOC(=O)C(C#N)=Cc1ccc(N2C(=O)C=CC2=O)cc1` [10-N11, ethyl 2-cyano-3-[4-(2,5-dioxo-2,5-dihydro-1H-pyrrol-1-yl)phenyl]prop-2-enoate], 96.6297%; to `C=CC(=O)NC(CO)c1ccnn1C` (stereo not drawn) [2-D17, N-[2-hydroxy-1-(1-methyl-1H-pyrazol-5-yl)ethyl]prop-2-enamide], 92.203%.
For `C=CC(=O)N(Cc1c(F)cc(C)cc1Cl)C1CCCOCC1` (stereo not drawn) [2-A13, N-[(2-chloro-6-fluoro-4-methylphenyl)methyl]-N-(oxepan-4-yl)prop-2-enamide], the “% of control remaining” value came out at 81.8585%.
As for `O=C1C=CC(=O)N1c1ccc2ccccc2c1` [10-D07, 1-(naphthalen-2-yl)-2,5-dihydro-1H-pyrrole-2,5-dione], the “% of control remaining” value was determined as 22.2872%.
To `CCC(=O)Nc1ccc(C(=O)CCl)cc1` [10-C03, N-[4-(2-chloroacetyl)phenyl]propanamide] belongs 111.903%; to `N#Cc1ccc2c(c1)CCN2C(=O)CCl` [5-N09, 1-(2-chloroacetyl)-2,3-dihydro-1H-indole-5-carbonitrile], 93.4748%.
The same measure for `CC(Cl)C(=O)NCc1ccon1` (stereo not drawn) [7-I13, 2-chloro-N-[(1,2-oxazol-3-yl)methyl]propanamide]: 79.9604%; for `C=CC(=O)Nc1ccc(C)cc1S(=O)(=O)N1CCOCC1` [1-O13, N-[4-methyl-2-(morpholine-4-sulfonyl)phenyl]prop-2-enamide]: 87.2945%; for `C=CC(=O)N1CCC(C(=O)N2Cc3ccc([N+](=O)[O-])cc3C2)CC1` [2-F04, 1-[4-(5-nitro-2,3-dihydro-1H-isoindole-2-carbonyl)piperidin-1-yl]prop-2-en-1-one]: 98.2245%.
To `Cc1ccccc1-n1c(C)cc(C(=O)CCl)c1C` [10-H20, 2-chloro-1-[2,5-dimethyl-1-(2-methylphenyl)-1H-pyrrol-3-yl]ethan-1-one] belongs 100.526%.
For `C=CC(=O)Nc1ccc(Cl)cc1F` [1-I10, N-(4-chloro-2-fluorophenyl)prop-2-enamide], the “% of control remaining” value is recorded as 88.0419%.
The same measure for `Cc1nc(C)c(C(=O)CCl)o1` [10-N08, 2-chloro-1-(2,4-dimethyl-1,3-oxazol-5-yl)ethan-1-one]: 41.4572%; for `O=C(CCl)c1cn(-c2ccc(F)cc2)nn1` [10-F05]: 0.6234%; for `Cc1ccc(F)cc1NC(=O)CCl` [4-O03, 2-chloro-N-(5-fluoro-2-methylphenyl)acetamide]: 106.103%.
As for `CC(Cl)C(=O)N1CCN(C(=O)C(F)(F)F)C2(CCCCC2)C1` (stereo not drawn) [7-K06, 2-chloro-1-[1-(2,2,2-trifluoroacetyl)-1,4-diazaspiro[5.5]undecan-4-yl]propan-1-one], the “% of control remaining” value is listed as 75.3345%.
The same measure for `CC(Cl)C(=O)NCCC1=CCCCCC1` (stereo not drawn) [5-N19, 2-chloro-N-[2-(cyclohept-1-en-1-yl)ethyl]propanamide]: 88.2631%; for `CN(C(=O)CCl)C1CCN(c2ccccc2F)C1=O` (stereo not drawn) [5-A18, 2-chloro-N-[1-(2-fluorophenyl)-2-oxopyrrolidin-3-yl]-N-methylacetamide]: 104.066%; for `CC(Cl)C(=O)Nc1ccc(F)c(Cl)c1` (stereo not drawn) [4-A04, 2-chloro-N-(3-chloro-4-fluorophenyl)propanamide]: 99.7196%.
To `CC(Cl)C(=O)NCCc1cn(C)nn1` (stereo not drawn) [7-A14, 2-chloro-N-[2-(1-methyl-1H-1,2,3-triazol-4-yl)ethyl]propanamide] belongs 82.7358%; to `Cc1cccc(-n2cc(C(=O)CCl)nn2)c1` [10-L07], 5.299%.
The same measure for `O=C1C=CC(=O)N1c1ccc(SC(F)F)cc1` [10-A18, 1-{4-[(difluoromethyl)sulfanyl]phenyl}-2,5-dihydro-1H-pyrrole-2,5-dione]: 28.9889%; for `COc1ccc(CCNC(=O)CCl)cc1` [5-H12, 2-chloro-N-[2-(4-methoxyphenyl)ethyl]acetamide]: 68.593%.
